# Several values for one entry are separate records, joined by “and”; a condition that tells them apart may be missing. Identical values can stand only once. In all, about 5,500 compounds went through this assay and about 2,000 (36%) were called active. Not shown: some 18% with an inconclusive outcome. This is one part of the list. A number with no mark means an inactive call. No stated cut-off is given here; in the data, active means normalized growth mostly below about 0.91 (no sharp cut-off); inconclusive means no clear call, values can overlap the other calls; inactive means mostly above about 0.92.
# Assay: chemical genetic growth profiling, strain panel (AID 1159580);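 further: tested at 20 µM; growth read once vehicle control cultures reached saturation at 30 °C; 1 = growth at the plate median or of vehicle wells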
# Conditions: growth OD
compound,measurement,setting,value
OCCN1CCN(CCCN2c3ccccc3Sc3ccc(C(F)(F)F)cc32)CC1,normalized growth,"S. cerevisiae deletion strains, locus YJR075W, strain HOC1, stronger effect = lower value",0.939 and 0.985
same,normalized growth,"S. cerevisiae deletion strains, locus YKL009W, strain mrt4, stronger effect = lower value",0.926
same,normalized growth,"S. cerevisiae deletion strains, locus YKL068W, stronger effect = lower value",0.987
same,normalized growth,"S. cerevisiae deletion strains, locus YKL085W, strain MDH1 (second series), stronger effect = lower value",0.981
same,normalized growth,"S. cerevisiae deletion strains, locus YKL085W, strain MDH1, stronger effect = lower value",0.981
same,normalized growth,"S. cerevisiae deletion strains, locus YKL160W, strain elf1, stronger effect = lower value",0.907
same,normalized growth,"S. cerevisiae deletion strains, locus YKL190W, strain CNB1, stronger effect = lower value",0.975
same,normalized growth,"S. cerevisiae deletion strains, locus YKR001C, strain vps1, stronger effect = lower value",0.864 (active)
same,normalized growth,"S. cerevisiae deletion strains, locus YKR026C, strain gcn3, stronger effect = lower value",0.998
same,normalized growth,"S. cerevisiae deletion strains, locus YKR091W, strain srl3, stronger effect = lower value",0.976
same,normalized growth,"S. cerevisiae deletion strains, locus YLL001W, strain dnm1, stronger effect = lower value",0.983
same,normalized growth,"S. cerevisiae deletion strains, locus YLL026W, stronger effect = lower value",0.968
same,normalized growth,"S. cerevisiae deletion strains, locus YLL041C, strain sdh2, stronger effect = lower value",0.968
same,normalized growth,"S. cerevisiae deletion strains, locus YLR027C, strain aat2, stronger effect = lower value",0.951
same,normalized growth,"S. cerevisiae deletion strains, locus YLR039C, strain RIC1, stronger effect = lower value",1.48 [resistant] (active)
same,normalized growth,"S. cerevisiae deletion strains, locus YLR058C, strain SHM2, stronger effect = lower value",0.976
same,normalized growth,"S. cerevisiae deletion strains, locus YLR102C, strain apc9, stronger effect = lower value",0.995
same,normalized growth,"S. cerevisiae deletion strains, locus YLR221C, strain rsa3, stronger effect = lower value",0.975
same,normalized growth,"S. cerevisiae deletion strains, locus YLR258W, strain gsy2, stronger effect = lower value",0.949
same,normalized growth,"S. cerevisiae deletion strains, locus YLR262C, strain YPT6 (second series), stronger effect = lower value",1.04
same,normalized growth,"S. cerevisiae deletion strains, locus YLR262C, strain YPT6, stronger effect = lower value",1.41 [resistant] (active)
same,normalized growth,"S. cerevisiae deletion strains, locus YLR268W, strain sec22, stronger effect = lower value",0.901
same,normalized growth,"S. cerevisiae deletion strains, locus YLR320W, strain mms22, stronger effect = lower value",0.999
same,normalized growth,"S. cerevisiae deletion strains, locus YLR330W, strain CHS5, stronger effect = lower value",1.03
same,normalized growth,"S. cerevisiae deletion strains, locus YLR342W, strain FKS1 (second series), stronger effect = lower value",0.723 (active)
same,normalized growth,"S. cerevisiae deletion strains, locus YLR342W, strain FKS1, stronger effect = lower value",0.807 (active)
same,normalized growth,"S. cerevisiae deletion strains, locus YLR357W, strain rsc2, stronger effect = lower value",0.984
same,normalized growth,"S. cerevisiae deletion strains, locus YLR370C, strain arc18, stronger effect = lower value",0.952
same,normalized growth,"S. cerevisiae deletion strains, locus YLR371W, strain rom2, stronger effect = lower value",0.983
same,normalized growth,"S. cerevisiae deletion strains, locus YLR384C, strain iki3, stronger effect = lower value",0.981
same,normalized growth,"S. cerevisiae deletion strains, locus YLR418C, strain cdc73, stronger effect = lower value",0.76 (active)
same,normalized growth,"S. cerevisiae deletion strains, locus YML016C, strain PPZ1, stronger effect = lower value",0.994
same,normalized growth,"S. cerevisiae deletion strains, locus YML032C, strain rad52, stronger effect = lower value",0.926
same,normalized growth,"S. cerevisiae deletion strains, locus YML120C, strain ndi1, stronger effect = lower value",0.995
same,normalized growth,"S. cerevisiae deletion strains, locus YML124C, strain tub3, stronger effect = lower value",1
same,normalized growth,"S. cerevisiae deletion strains, locus YMR058W, strain fet3, stronger effect = lower value",0.884 (active)
same,normalized growth,"S. cerevisiae deletion strains, locus YMR078C, strain ctf18, stronger effect = lower value",0.986
same,normalized growth,"S. cerevisiae deletion strains, locus YMR125W, strain sto1, stronger effect = lower value",0.957
same,normalized growth,"S. cerevisiae deletion strains, locus YMR129W, stronger effect = lower value",0.978
same,normalized growth,"S. cerevisiae deletion strains, locus YMR205C, strain PFK2, stronger effect = lower value",0.992
same,normalized growth,"S. cerevisiae deletion strains, locus YMR223W, strain ubp8, stronger effect = lower value",0.963
same,normalized growth,"S. cerevisiae deletion strains, locus YMR231W, strain pep5, stronger effect = lower value",0.0843 (active)
same,normalized growth,"S. cerevisiae deletion strains, locus YMR263W, strain SAP30, stronger effect = lower value",0.933 and 0.994
same,normalized growth,"S. cerevisiae deletion strains, locus YMR307W, strain GAS1, stronger effect = lower value",0.852 and 1.02
same,normalized growth,"S. cerevisiae deletion strains, locus YNL067W, strain RPL9B, stronger effect = lower value",0.921
same,normalized growth,"S. cerevisiae deletion strains, locus YNL071W, strain lat1, stronger effect = lower value",0.988
same,normalized growth,"S. cerevisiae deletion strains, locus YNL128W, strain TEP1, stronger effect = lower value",0.944
same,normalized growth,"S. cerevisiae deletion strains, locus YNL153C, strain GIM3, stronger effect = lower value",0.919 and 0.859
same,normalized growth,"S. cerevisiae deletion strains, locus YNL175C, strain NOP13, stronger effect = lower value",1.01
same,normalized growth,"S. cerevisiae deletion strains, locus YNL197C, strain WHI3, stronger effect = lower value",1.01
same,normalized growth,"S. cerevisiae deletion strains, locus YNL209W, strain ssb2, stronger effect = lower value",0.952
same,normalized growth,"S. cerevisiae deletion strains, locus YNL224C, strain SQS1, stronger effect = lower value",1.02
same,normalized growth,"S. cerevisiae deletion strains, locus YNL233W, strain BNI4, stronger effect = lower value",0.909
same,normalized growth,"S. cerevisiae deletion strains, locus YNL248C, strain rpa49, stronger effect = lower value",0.901
same,normalized growth,"S. cerevisiae deletion strains, locus YNL250W, strain rad50, stronger effect = lower value",0.989
same,normalized growth,"S. cerevisiae deletion strains, locus YNL271C, strain bni1, stronger effect = lower value",0.986
same,normalized growth,"S. cerevisiae deletion strains, locus YNL298W, strain CLA4, stronger effect = lower value",0.963
same,normalized growth,"S. cerevisiae deletion strains, locus YNL307C, strain MCK1, stronger effect = lower value",0.98
same,normalized growth,"S. cerevisiae deletion strains, locus YNL322C, strain KRE1 (second series), stronger effect = lower value",0.968
same,normalized growth,"S. cerevisiae deletion strains, locus YNL322C, strain KRE1, stronger effect = lower value",0.995
same,normalized growth,"S. cerevisiae deletion strains, locus YNR049C, strain mso1, stronger effect = lower value",0.984
same,normalized growth,"S. cerevisiae deletion strains, locus YNR052C, strain pop2, stronger effect = lower value",0.938
same,normalized growth,"S. cerevisiae deletion strains, locus YOL006C, strain TOP1, stronger effect = lower value",0.629
same,normalized growth,"S. cerevisiae deletion strains, locus YOL012C, strain htz1",1.6
same,normalized growth,"S. cerevisiae deletion strains, locus YOL147C, strain pex11, stronger effect = lower value",0.986
same,normalized growth,"S. cerevisiae deletion strains, locus YOR001W, strain rrp6, stronger effect = lower value",0.943
same,normalized growth,"S. cerevisiae deletion strains, locus YOR061W, strain CKA2, stronger effect = lower value",0.987
same,normalized growth,"S. cerevisiae deletion strains, locus YOR069W, strain VPS5, stronger effect = lower value",0.986
same,normalized growth,"S. cerevisiae deletion strains, locus YOR070C, strain gyp1, stronger effect = lower value",0.938
same,normalized growth,"S. cerevisiae deletion strains, locus YOR080W, strain dia2, stronger effect = lower value",0.989
same,normalized growth,"S. cerevisiae deletion strains, locus YOR083W, strain WHI5 (second series), stronger effect = lower value",0.886
same,normalized growth,"S. cerevisiae deletion strains, locus YOR083W, strain WHI5, stronger effect = lower value",0.855 (active)
same,normalized growth,"S. cerevisiae deletion strains, locus YOR106W, strain vam3, stronger effect = lower value",0.644 (active)
same,normalized growth,"S. cerevisiae deletion strains, locus YOR136W, strain idh2, stronger effect = lower value",0.978
same,normalized growth,"S. cerevisiae deletion strains, locus YOR144C, strain elg1, stronger effect = lower value",0.999
same,normalized growth,"S. cerevisiae deletion strains, locus YOR184W, strain ser1, stronger effect = lower value",0.99
same,normalized growth,"S. cerevisiae deletion strains, locus YOR265W, strain rbl2, stronger effect = lower value",0.986
same,normalized growth,"S. cerevisiae deletion strains, locus YOR270C, strain vph1, stronger effect = lower value",0.788
same,normalized growth,"S. cerevisiae deletion strains, locus YOR290C, strain snf2, stronger effect = lower value",0.911
same,normalized growth,"S. cerevisiae deletion strains, locus YOR316C, strain cot1, stronger effect = lower value",0.991
same,normalized growth,"S. cerevisiae deletion strains, locus YPL051W, strain arl3, stronger effect = lower value",0.874 (active)
same,normalized growth,"S. cerevisiae deletion strains, locus YPL055C, strain LGE1, stronger effect = lower value",0.902 and 0.943
same,normalized growth,"S. cerevisiae deletion strains, locus YPL078C, strain atp4, stronger effect = lower value",0.941
same,normalized growth,"S. cerevisiae deletion strains, locus YPL106C, strain sse1, stronger effect = lower value",0.988
same,normalized growth,"S. cerevisiae deletion strains, locus YPL240C, strain hsp82, stronger effect = lower value",0.984
same,normalized growth,"S. cerevisiae deletion strains, locus YPL241C, strain CIN2, stronger effect = lower value",0.997
same,normalized growth,"S. cerevisiae deletion strains, locus YPR119W, strain clb2, stronger effect = lower value",0.988
same,normalized growth,"S. cerevisiae deletion strains, locus YPR141C, strain kar3, stronger effect = lower value",0.985
same,normalized growth,"S. cerevisiae deletion strains, locus YPR163C, strain tif3, stronger effect = lower value",0.89 (active)
same,normalized growth,"S. cerevisiae deletion strains, locus YPR167C, strain met16, stronger effect = lower value",0.984
same,normalized growth,"S. cerevisiae deletion strains, strain wtn01, stronger effect = lower value",0.887 (active)
same,normalized growth,"S. cerevisiae strains, strain wild type, stronger effect = lower value",0.949

# Source: PubChem BioAssay AID1159580 (chemical genetic matrix, 2015)
